± gives the standard deviation of the averaged measurements.
Assays:
Assay in all cases: promoter activity interaction Z-score (Lux/OD deviation from empty-vector control); higher = stronger promoter induction by the compound
[1] = test system: E. coli BW25113 acrABp lux reporter
How it was run: (§1)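 Four 1:2 dilutions of each compound were tested in biological duplicates on E. coli BW25113 carrying low-copy luxCDABE promoter reporters, either wild type or deleted for one of three genes. Cultures of 40 µl LB Lennox in 384-well plates were kept at 37°C and read for OD600 and luminescence every 30 min for 12 h. Integration windows were 0–8 h for wild type and 1–9 h for deletion strains, and wells under 10% of the median growth value were discarded. The score is a Z-transformed residual of growth-normalised luminescence relative to a control fit.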

[2] = test system: E. coli BW25113 micFp lux reporter
How it was run: as §1

[3] = test system: E. coli BW25113 ompFp lux reporter
How it was run: as §1

[4] = 20 µg/ml, genetic background: wild type
[5] = 20 µg/ml, genetic background: ΔmarA
[6] = 20 µg/ml, genetic background: Δrob
[7] = 20 µg/ml, genetic background: ΔsoxS
[8] = 39.9 µg/ml, genetic background: wild type
[9] = 39.9 µg/ml, genetic background: ΔmarA
[10] = 39.9 µg/ml, genetic background: Δrob
[11] = 39.9 µg/ml, genetic background: ΔsoxS
[12] = 79.8 µg/ml, genetic background: wild type
[13] = 79.8 µg/ml, genetic background: ΔmarA
[14] = 79.8 µg/ml, genetic background: Δrob
[15] = 79.8 µg/ml, genetic background: ΔsoxS
[16] = 159.6 µg/ml, genetic background: wild type
[17] = 159.6 µg/ml, genetic background: ΔmarA
[18] = 159.6 µg/ml, genetic background: Δrob
[19] = 159.6 µg/ml, genetic background: ΔsoxS

Structure (SMILES): NC[C@H](O)c1ccc(O)c(O)c1 [Noradrenalin]
- promoter activity interaction Z-score [1, 4]: 0.191 ± 0.043
- promoter activity interaction Z-score [1, 5]: 0.362 ± 0.59
- promoter activity interaction Z-score [1, 6]: 0.47 ± 0.3
- promoter activity interaction Z-score [1, 7]: 0.122 ± 0.4
- promoter activity interaction Z-score [1, 8]: 0.0636 ± 0.28
- promoter activity interaction Z-score [1, 9]: 0.359 ± 0.28
- promoter activity interaction Z-score [1, 10]: 0.344 ± 0.66
- promoter activity interaction Z-score [1, 11]: 0.23 ± 0.37
- promoter activity interaction Z-score [1, 12]: 0.335 ± 0.023
- promoter activity interaction Z-score [1, 13]: -0.978 ± 0.27
- promoter activity interaction Z-score [1, 14]: 0.541 ± 0.3
- promoter activity interaction Z-score [1, 15]: 0.0112 ± 0.031
- promoter activity interaction Z-score [1, 16]: 0.208 ± 0.26
- promoter activity interaction Z-score [1, 17]: 0.422 ± 0.39
- promoter activity interaction Z-score [1, 18]: 0.664 ± 0.6
- promoter activity interaction Z-score [1, 19]: 0.626 ± 0.16
- promoter activity interaction Z-score [2, 4]: -0.0178 ± 0.045
- promoter activity interaction Z-score [2, 5]: 0.0504 ± 0.056
- promoter activity interaction Z-score [2, 6]: -0.0409 ± 0.027
- promoter activity interaction Z-score [2, 7]: 0.0398 ± 0.17
- promoter activity interaction Z-score [2, 8]: -0.101 ± 0.2
- promoter activity interaction Z-score [2, 9]: -0.00878 ± 0.065
- promoter activity interaction Z-score [2, 10]: -0.0156 ± 0.16
- promoter activity interaction Z-score [2, 11]: -0.114 ± 0.0037
- promoter activity interaction Z-score [2, 12]: 0.00145 ± 0.18
- promoter activity interaction Z-score [2, 13]: -0.0653 ± 0.027
- promoter activity interaction Z-score [2, 14]: -0.14 ± 0.2
- promoter activity interaction Z-score [2, 15]: 0.0484 ± 0.0015
- promoter activity interaction Z-score [2, 16]: -0.129 ± 0.14
- promoter activity interaction Z-score [2, 17]: -0.17 ± 0.03
- promoter activity interaction Z-score [2, 18]: -0.105 ± 0.047
- promoter activity interaction Z-score [2, 19]: -0.0781 ± 0.094
- promoter activity interaction Z-score [3, 4]: 0.507 ± 0.061
- promoter activity interaction Z-score [3, 5]: 0.708 ± 0.42
- promoter activity interaction Z-score [3, 6]: 0.59 ± 0.074
- promoter activity interaction Z-score [3, 7]: 0.138 ± 0.1
- promoter activity interaction Z-score [3, 8]: 0.854 ± 0.025
- promoter activity interaction Z-score [3, 9]: 0.48 ± 0.12
- promoter activity interaction Z-score [3, 10]: 0.602 ± 0.42
- promoter activity interaction Z-score [3, 11]: 0.403 ± 0.22
- promoter activity interaction Z-score [3, 12]: 0.895 ± 0.33
- promoter activity interaction Z-score [3, 13]: 0.0373 ± 0.12
- promoter activity interaction Z-score [3, 14]: 0.307 ± 0.14
- promoter activity interaction Z-score [3, 15]: 0.13 ± 0.09
- promoter activity interaction Z-score [3, 16]: 1.01 ± 0.25
- promoter activity interaction Z-score [3, 17]: 0.851 ± 0.14
- promoter activity interaction Z-score [3, 18]: 0.476 ± 1.1
- promoter activity interaction Z-score [3, 19]: 1.13 ± 0.2

From the supplement of paper PMC12282887
